From PubChem
Only some compounds are listed: those with a hit (about 12% of all), similar ones and a draw of the others.
JMJD2A Tudor – qHTS Assay for Inhibitors of JMJD2A-Tudor Domain | Potency, µM (series often up to 114 µM), usual class: inhibitors | hit rate 4.4% among 390,000 | Lysine-specific demethylase 4A (Homo sapiens), O75164 | AlphaScreen JMJD2A-Tudor / H3K4me3 peptide binding; further: nearly all actives have a fitted effect of over 50% in size
BAZ2B inh – qHTS Assay for Inhibitors of BAZ2B | AID 504333, 2011 | hit rate 4.4% among 360,000 | AlphaScreen BAZ2B-H3K14Ac peptide displacement | Potency, µM (highest dose often 114 µM), usual class: inhibitors | Bromodomain adjacent to zinc finger domain protein 2B (Homo sapiens), Q9UIF8; further: nearly all actives have a fitted effect of over 60% in size
Target sequence (Q9UIF8 whole entry, looked up, the tested form may be a part): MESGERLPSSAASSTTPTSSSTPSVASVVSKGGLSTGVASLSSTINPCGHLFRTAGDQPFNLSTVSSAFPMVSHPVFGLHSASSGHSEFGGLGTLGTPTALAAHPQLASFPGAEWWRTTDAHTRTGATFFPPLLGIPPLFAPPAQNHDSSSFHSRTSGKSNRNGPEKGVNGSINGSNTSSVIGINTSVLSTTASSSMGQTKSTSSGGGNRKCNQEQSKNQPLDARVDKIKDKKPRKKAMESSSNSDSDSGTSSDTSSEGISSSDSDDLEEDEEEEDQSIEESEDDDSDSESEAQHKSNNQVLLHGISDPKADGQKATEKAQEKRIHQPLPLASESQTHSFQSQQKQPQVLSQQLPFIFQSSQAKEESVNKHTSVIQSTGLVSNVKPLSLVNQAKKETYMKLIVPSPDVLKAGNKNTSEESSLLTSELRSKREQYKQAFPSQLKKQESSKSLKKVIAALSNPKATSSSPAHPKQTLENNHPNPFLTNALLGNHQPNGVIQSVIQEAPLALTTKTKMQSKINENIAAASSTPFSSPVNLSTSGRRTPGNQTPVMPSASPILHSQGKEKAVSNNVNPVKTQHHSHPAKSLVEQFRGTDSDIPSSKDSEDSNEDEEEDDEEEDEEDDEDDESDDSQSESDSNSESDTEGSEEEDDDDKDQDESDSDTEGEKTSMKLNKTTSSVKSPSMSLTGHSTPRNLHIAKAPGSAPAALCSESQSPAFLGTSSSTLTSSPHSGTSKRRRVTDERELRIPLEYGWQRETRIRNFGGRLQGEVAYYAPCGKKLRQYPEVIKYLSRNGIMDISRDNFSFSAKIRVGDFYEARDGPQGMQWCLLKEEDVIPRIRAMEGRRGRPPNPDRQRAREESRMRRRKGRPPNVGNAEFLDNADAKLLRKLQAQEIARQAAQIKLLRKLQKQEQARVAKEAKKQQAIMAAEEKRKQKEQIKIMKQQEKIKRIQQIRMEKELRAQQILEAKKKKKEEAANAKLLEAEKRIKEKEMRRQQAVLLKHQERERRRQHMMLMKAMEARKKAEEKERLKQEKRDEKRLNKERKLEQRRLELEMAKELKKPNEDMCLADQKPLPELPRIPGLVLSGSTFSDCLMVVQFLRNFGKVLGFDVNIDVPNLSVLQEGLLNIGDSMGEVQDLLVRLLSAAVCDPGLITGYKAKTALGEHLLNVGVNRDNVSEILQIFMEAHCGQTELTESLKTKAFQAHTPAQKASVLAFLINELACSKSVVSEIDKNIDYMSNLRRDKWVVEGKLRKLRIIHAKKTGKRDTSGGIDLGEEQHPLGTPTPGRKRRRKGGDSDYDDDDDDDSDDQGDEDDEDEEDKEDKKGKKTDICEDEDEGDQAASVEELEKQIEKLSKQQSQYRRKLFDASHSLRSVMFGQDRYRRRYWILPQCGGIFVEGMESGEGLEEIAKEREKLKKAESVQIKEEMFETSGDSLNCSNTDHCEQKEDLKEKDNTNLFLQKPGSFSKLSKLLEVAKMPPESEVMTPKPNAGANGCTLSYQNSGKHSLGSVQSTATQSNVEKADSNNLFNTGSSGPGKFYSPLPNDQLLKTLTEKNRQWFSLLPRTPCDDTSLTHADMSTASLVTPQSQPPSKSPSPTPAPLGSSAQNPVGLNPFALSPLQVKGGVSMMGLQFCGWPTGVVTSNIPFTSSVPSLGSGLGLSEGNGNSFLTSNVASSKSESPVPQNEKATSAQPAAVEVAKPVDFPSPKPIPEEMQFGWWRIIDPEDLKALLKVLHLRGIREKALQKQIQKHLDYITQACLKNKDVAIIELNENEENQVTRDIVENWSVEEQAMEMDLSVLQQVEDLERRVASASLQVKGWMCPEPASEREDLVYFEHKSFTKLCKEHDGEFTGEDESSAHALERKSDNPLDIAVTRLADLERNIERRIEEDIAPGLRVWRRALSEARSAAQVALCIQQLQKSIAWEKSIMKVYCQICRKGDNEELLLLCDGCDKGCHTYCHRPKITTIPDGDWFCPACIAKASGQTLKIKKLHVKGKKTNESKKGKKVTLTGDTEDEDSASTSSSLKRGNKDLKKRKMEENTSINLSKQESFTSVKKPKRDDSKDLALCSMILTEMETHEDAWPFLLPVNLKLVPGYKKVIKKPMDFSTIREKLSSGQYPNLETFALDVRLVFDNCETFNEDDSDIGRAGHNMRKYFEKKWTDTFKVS
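Protein-peptide AlphaScreen: BAZ2B 50 nM, b-H3K14Ac 50 nM, 1x PBS pH 7.4 + 0.01% Tween-20. Preincubation 30 min RT; cpd 30 min RT (top 110 uM); beads 20 min RT, light-protected.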
HP1b binding inh – HTS for Inhibitors of HP1-beta Chromodomain Interactions with Methylated Histone Tails; Chromobox protein homolog 1 (Homo sapiens), P83916; AlphaScreen HP1-beta / biotin-H3K9me3 peptide binding; Potency, µM (titrated, usually from 114 µM), most hits filed as inhibitors; hit rate 0.56% among 390,000; AID 540317, 2011; further: nearly all actives have a fitted effect of over 70% in size
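Compound inhibition of the preformed complex between 50 nM HP1-beta and 50 nM biotinylated H3K9me3 peptide was read by AlphaScreen. Buffer was PBS pH 7.4 with 0.01% Tween-20. Incubations ran 30 min at room temperature, with 10 ug/mL donor/acceptor beads.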
PI5P4Ka inh – qHTS for Inhibitors of phosphatidylinositol 5-phosphate 4-kinase (PI5P4K); PI5P4Kalpha enzyme, ADP-Glo luminescence, 60 min; hits give low values; AID 652105, 2013; Phosphatidylinositol 5-phosphate 4-kinase type-2 alpha (Homo sapiens), P48426; max response, %; hit rate 1.2% among 330,000; active means max response of -50% or lower; inconclusive means between -30% and -50%; inactive means -30% or higher; further: value at the top dose of about 77 µM
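Human PI5P4Kalpha with substrate in 0.038 M HEPES pH 7.4, 0.28 mM EGTA, 0.1% CHAPS, 5% DMSO; reaction started with 5 microM ATP (final), 60 min at room temperature. ADP formed read by ADP-Glo luminescence.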
PLK1 PBD block – qHTS for Inhibitors of PLK1-PDB (polo-like kinase 1 - polo-box domain): Primary Screen; Serine/threonine-protein kinase PLK1 (Homo sapiens), P53350; Plk1 PBD binding of FITC phosphopeptide, fluorescence polarization; Potency, µM, actives largely listed as inhibitors; hit rate 2.8% among 360,000; AID 720504, 2013; further: series mostly up to about 57 µM; nearly all actives have a fitted effect of over 65% in size
G9a inh – qHTS Assay for Inhibitors of Histone Lysine Methyltransferase G9a | G9a H3K9 monomethylation, AlphaScreen, 2 h | Potency, µM (top dose mostly 102 µM), hits mostly inhibitors | hit rate 8.8% among 350,000 | AID 504332, 2011; further: nearly all actives have a fitted effect of over 75% in size
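Chemiluminescent proximity detection of H3K9 monomethylation, read after 10 min bead incubation in the dark. Reaction: 20 nM G9a, 500 nM biotin-H3K9 peptide, 20 uM SAM cofactor, 2 h, room temperature, following 15 min enzyme-compound preincubation.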
Each line names hits and unclear results; the compound was inactive in the other large screens. Unless noted, the call rests on the fitted dose curve; in most records, active means well fitted curve in the direction sought with a large enough effect; inconclusive means small, poorly fitted or top-dose-only effect, or another doubt; inactive means no such curve, though single readings can be large; an effect the other way counts as inactive or inconclusive.

COC(=O)NNC(=O)c1ccc(Cl)cc1Cl	none
Cc1ccc(Cn2c(=O)c3c(nc4n3CCN4c3cc(C)cc(C)c3)n(C)c2=O)cc1	none (no result: PI5P4Ka inh, PLK1 PBD block)
CN(C(=O)C1CC1)C1CCS(=O)(=O)C1 (stereo not drawn)	none
O=C(NCc1ccccn1)C1CCCN(S(=O)(=O)c2ccccc2)C1 (stereo not drawn)	G9a inh 35µM (no result: PI5P4Ka inh)
O=C(NC(c1ccc(Cl)cc1)c1ccccn1)C1CCN(CCOc2ccc(Cl)cc2Cl)CC1 (stereo not drawn)	none (no result: JMJD2A Tudor, BAZ2B inh, HP1b binding inh, G9a inh)
CCOC(=O)C(Cc1ccc(OC)c([N+](=O)[O-])c1)NC(=O)CCC(=O)Nc1ccc(OC)cc1 (stereo not drawn)	none
CCn1c(C(C)NS(=O)(=O)c2ccc(Cl)cc2)n[nH]c1=S (stereo not drawn)	JMJD2A Tudor 20µM (no result: G9a inh)
CCOC(=O)CNC(=O)c1sc2ncnc(N3CCc4ccccc4C3)c2c1C	G9a inh inconclusive
O=c1c2c3c(sc2n(CCN2CCCCC2)c(=O)n1Cc1ccco1)CCCCC3	JMJD2A Tudor inconclusive, G9a inh 50.1µM (no result: PI5P4Ka inh)
CCc1ccccc1NC(=O)CCS(=O)(=O)c1ccc(Br)cc1	JMJD2A Tudor inconclusive, BAZ2B inh 79.4µM, HP1b binding inh inconclusive, G9a inh 50.1µM
CC(Oc1cccc(Cl)c1)C(=O)Nc1ccccc1N1CCCC1 (stereo not drawn)	JMJD2A Tudor inconclusive, G9a inh 50µM
CCOc1cc2c3c(c1)C1(OCCO1)C(=O)N3C(C)(C)CC2C (stereo not drawn)	none
CCCn1nc(C(=O)Nc2ccc3nc(N4CCOCC4)sc3c2)ccc1=O	G9a inh 50.1µM
Cc1cc(OCC(=O)OCC(=O)N(C)C2CCS(=O)(=O)C2)ccc1Cl (stereo not drawn)	none
CCOc1ccc(NC(=O)CN(C)C(=O)C2CC(=O)N(c3cccc(SC)c3)C2)cc1OCC (stereo not drawn)	none (no result: BAZ2B inh, G9a inh)
O=c1c2c3c(sc2n(CCN2CCOCC2)c(=O)n1Cc1ccco1)CCCCC3	JMJD2A Tudor 89.1µM
O=C(Nc1ccc(N2CCCCC2)cc1)C1CCCN1S(=O)(=O)c1ccc(F)cc1 (stereo not drawn)	JMJD2A Tudor inconclusive, BAZ2B inh inconclusive
CCOC(=O)C1(C)/C(=N/Nc2cccc(Cl)c2)C(=O)C(=O)N1c1ccccc1 (stereo not drawn)	JMJD2A Tudor 28.2µM, BAZ2B inh inconclusive, HP1b binding inh inconclusive, PLK1 PBD block inconclusive, G9a inh inconclusive
CC(C)c1nnc(NC(=O)c2cnccn2)s1	JMJD2A Tudor 1.1µM, BAZ2B inh 40µM, G9a inh inconclusive (no result: PI5P4Ka inh)
OC1CCN(Cc2ccc3ccccc3c2)CC1	JMJD2A Tudor 3.55µM, BAZ2B inh inconclusive, HP1b binding inh inconclusive, G9a inh 11.2µM
Cc1ccc(C(=O)N2CCN(S(=O)(=O)c3sc(C(=O)O)c(C)c3C(=O)O)CC2)s1	none
CCN1CCN(c2oc(COc3ccc(-c4ccccc4)cc3)nc2C#N)CC1	JMJD2A Tudor inconclusive, BAZ2B inh 32µM, G9a inh 40µM
Cc1cc(C(=O)OCC(=O)N2CC(=O)Nc3ccccc32)c(C)n1-c1ccccc1	JMJD2A Tudor 56µM, BAZ2B inh 50µM, HP1b binding inh inconclusive, G9a inh inconclusive
CCOc1ccc(NC(=O)CN(C)C(=O)c2ccc3[nH]c4c(c3c2)CC(C)CC4)cc1OCC (stereo not drawn)	JMJD2A Tudor inconclusive, BAZ2B inh inconclusive, HP1b binding inh inconclusive, G9a inh 35.5µM
O=C(NC(=S)Nc1ccccn1)c1ccc([N+](=O)[O-])cc1	G9a inh 79µM
CCOC(=O)c1c(C)[nH]c(C=Nc2ccc(OC)cc2)c1O	JMJD2A Tudor inconclusive
CCOC(=O)CC1=C(C(=O)OCC)C(c2ccc(OC)cc2OC)C(C#N)=C(N)O1 (stereo not drawn)	G9a inh 56µM
Cc1ccccc1-c1nc2ccccc2c(=O)o1	none (no result: JMJD2A Tudor, BAZ2B inh, HP1b binding inh, G9a inh)
COc1ccc2sc(N(CCCN(C)C)C(=O)c3ccc(S(=O)(=O)N(C)Cc4ccccc4)cc3)nc2c1	JMJD2A Tudor 50.1µM, BAZ2B inh inconclusive, HP1b binding inh inconclusive, G9a inh 44.7µM
